The supplement of paper PMC13380429

Columns and labels:
[1] = system: Vero E6 infected with SARS-CoV-2; test: morphology score (similarity to uninfected cells); higher = more like uninfected cells; conditions: 24 h
[2] = system: Vero E6 infected with SARS-CoV-2; test: SARS-CoV-2 infection rate relative to infected DMSO; higher = more infection, active = 60 or less; conditions: 24 h

SMILES	morphology score [1]	SARS-CoV-2 infection rate [2]
Clc1ccc(-c2nc3sccn3c2/C=N/OCc2ccc(Cl)c(Cl)c2)cc1 (10 µM)	0.00562	107% (inactive)
CC(=O)NCC(=O)N[C@H](CCC(=O)O)C(=O)O [N-acetylglycyl-D-glutamic-acid] (10 µM)	0.127	98% (inactive)
CN(C)CCc1c[nH]c2ccc(C[C@H]3COC(=O)N3)cc12 [zolmitriptan] (10 µM)	0.127	92.5% (inactive)
O=C1CC[C@@H](C(=O)N2CSC[C@H]2C(=O)O)N1 [pidotimod] (10 µM)	-0.145	116% (inactive)
CC(C(=O)O)c1ccc2c(c1)Cc1ccccc1-2 (configuration not stated) [cicloprofen] (10 µM)	-0.0564	100% (inactive)
CC(C)c1noc(N2CCC(COc3ccc(-c4ccc(S(C)(=O)=O)cc4)nc3)CC2)n1 (10 µM)	-0.0966	116% (inactive)
CCOP(=S)(OCC)Oc1ccc2c(C)c(Cl)c(=O)oc2c1 [coumophos] (10 µM)	-0.0715	110% (inactive)
O=c1[nH]c(=O)n([C@H]2CCCO2)cc1F (racemic) [ftorafur] (10 µM)	-0.016	116% (inactive)
CN[C@@H](C)CCC=C(C)C [isometheptene-mucate] (10 µM)	-0.0576	109% (inactive)
CC(=O)NS(=O)(=O)c1ccc(NC(=O)c2ccccc2C(=O)O)cc1 [phthalylsulfacetamide] (10 µM)	0.21	99.5% (inactive)
NCc1c[nH]c(=S)n1[C@H]1CCc2c(F)cc(F)cc2C1 [nepicastat] (10 µM)	-0.046	104% (inactive)
Cc1nc(C)c(Cl)c(O)c1Cl [clopidol] (10 µM)	-0.0297	108% (inactive)
CCCCCCCCCCC(O)C1C=CC2C(=O)N(c3ccccc3)C(=O)C2N1Nc1ccc([N+](=O)[O-])cc1 (configuration not stated) (10 µM)	0.496	69.5% (inactive)
CC(O)(CS(=O)(=O)c1ccc(F)cc1)C(=O)Nc1ccc(C#N)c(C(F)(F)F)c1 (configuration not stated) [bicalutamide] (10 µM)	-0.00454	114% (inactive)
Cc1cc(C(=O)Nc2nc3cccc(Cl)c3n2[C@@H]2CCCCN(C(=O)/C=C/CN(C)C)C2)ccn1 (0.833333 µM)	-0.2	110% (inactive)
CC(=O)[C@@]12O[C@](C)(c3ccccc3)O[C@@H]1C[C@H]1[C@@H]3CCC4=CC(=O)CC[C@]4(C)[C@H]3CC[C@@]12C [algestone-acetophenide] (10 µM)	0.363	88.5% (inactive)
O=C(Nc1ccc(Cl)nc1)c1ccc(Cl)cc1 (10 µM)	0.18	99.5% (inactive)
Cc1cc2c(cc1C(F)(F)F)N(C(=O)Nc1ccc(Oc3cccnc3C)nc1)CC2 (10 µM)	0.281	90.5% (inactive)
N[C@@H](Cc1c[nH]c2ccc(O)cc12)C(=O)O [5-hydroxytryptophan] (10 µM)	0.197	104% (inactive)
Nc1ncnc2c1c(-c1ccc(Oc3ccccc3)cc1)nn2C1CCCC1 (10 µM)	-0.00746	122% (inactive)
CN(C)CCn1nnnc1SCC1=C(C(=O)O)N2C(=O)[C@@H](NC(=O)Cc3csc(N)n3)[C@H]2SC1 [cefotiam] (10 µM)	0.212	100% (inactive)
CCCCCCCCCCCCOS(=O)(=O)O [dodecyl-sulfate] (10 µM)	0.0848	103% (inactive)
CC(=O)/N=c1/[nH]c(C)c(-c2ccc(Cl)c(S(=O)(=O)NCCO)c2)s1 (0.833333 µM)	0.335	104% (inactive)
COc1cc(C(=S)N2CCOCC2)cc(OC)c1OC [sulmetozine] (10 µM)	0.0452	106% (inactive)
Cn1nc(C(C)(C)C)cc1C(=O)N[C@@H](Cc1cccc(Cl)c1)C(=O)NCC#N [cathepsin-inhibitor-1] (10 µM)	0.186	97.5% (inactive)
C=C1CC[C@@]2(O)[C@H]3Cc4ccc(O)c5c4[C@@]2(CCN3CC2CC2)[C@H]1O5 [nalmefene] (10 µM)	-0.0409	112% (inactive)

SMILES	morphology score [1]	SARS-CoV-2 infection rate [2]
O=c1cccc2n1C[C@@H]1CNC[C@H]2C1 [cytisine] (10 µM)	0.0351	114% (inactive)
CC(=O)OCC(=O)[C@@]1(O)CC[C@H]2[C@@H]3CCC4=CC(=O)C=C[C@]4(C)[C@@]3(F)[C@@H](O)C[C@@]21C [isoflupredone-acetate] (10 µM)	0.155	98% (inactive)
CO[C@H]1/C=C/O[C@@]2(C)Oc3c(C)c(O)c4c(O)c(c5c(nc6cc(C)ccn65)c4c3C2=O)NC(=O)/C(C)=C\C=C\[C@H](C)[C@H](O)[C@@H](C)[C@@H](O)[C@@H](C)[C@H](OC(C)=O)[C@@H]1C [rifaximin] (10 µM)	0.0779	108% (inactive)
Nc1nccc2c1ncn2C1C=C(CO)C(O)C1O (configuration not stated) [3-deazaneplanocin-A] (10 µM)	-0.104	112% (inactive)
C1CCN2C[C@@H]3C[C@@H](CN4CCCC[C@@H]34)[C@H]2C1 [sparteine-sulfate] (10 µM)	0.00477	112% (inactive)
COc1cc2nc(N3CCCN(C)CC3)nc(NC3CCN(Cc4ccccc4)CC3)c2cc1OC (0.833333 µM)	0.456	73.5% (inactive)
OC[C@H]1O[C@@H](n2cnc3c(NC4CCCC4)ncnc32)[C@H](O)[C@@H]1O [N6-cyclopentyladenosine] (10 µM)	-0.0139	109% (inactive)
O=C(O[C@H]1[C@H](OC(=O)c2cccnc2)[C@@H](OC(=O)c2cccnc2)[C@H](OC(=O)c2cccnc2)[C@@H](OC(=O)c2cccnc2)[C@H]1OC(=O)c1cccnc1)c1cccnc1 [inositol-hexanicotinate] (10 µM)	0.0225	109% (inactive)
CC1CNc2c(cccc2S(=O)(=O)N[C@@H](CCCNC(=N)N)C(=O)N2CC[C@@H](C)C[C@@H]2C(=O)O)C1 (mixture of isomers) [argatroban] (10 µM)	-0.0153	115% (inactive)
Cc1ncc(CO)c(C=O)c1O [pyridoxal] (10 µM)	-0.165	109% (inactive)
CS(=O)(=O)c1cc(F)cc2c3c(n(Cc4ccc(Cl)cc4)c12)[C@@H](CC(=O)O)CC3 [laropiprant] (10 µM)	0.0115	106% (inactive)
O=C1c2cccnc2OC[C@@H]2CCCN12 (10 µM)	-0.0333	108% (inactive)
O=C(O)c1ccc(CN2CCC(CN[C@@H]3C[C@H]3c3ccccc3)CC2)cc1 (10 µM)	0.106	98% (inactive)
CC1(C)CC[C@]2(NC(=O)C(C)(F)F)CC[C@]3(C)[C@H](C(=O)C=C4[C@@]5(C)C=C(C#N)C(=O)C(C)(C)[C@@H]5CC[C@]43C)[C@@H]2C1 [Omaveloxolone (RTA-408)] (10 µM)	-0.212	112% (inactive)
Nc1ncnc2c1c(-c1cccc(OCc3ccccc3)c1)cn2C1CC(CN2CCCC2)C1 (stereo in doubt) (0.833333 µM)	0.0762	92% (inactive)
N[C@@H](C[C@@H](F)C(=O)O)C(=O)O (10 µM)	0.0323	110% (inactive)
Clc1ccc2c(c1)N=C(N1CCNCC1)c1ccccc1N2 [desmethylclozapine] (10 µM)	0.467	53.5% (active)
O=C(N/N=C/c1ccc([N+](=O)[O-])o1)c1cc([N+](=O)[O-])cc([N+](=O)[O-])c1O [nifursol] (10 µM)	0.0974	111% (inactive)
CCOC(=O)Nc1ccc2c(c1)N(C(=O)CCN(CC)CC)c1ccccc1S2 [ethacizin] (10 µM)	0.00909	112% (inactive)
Cc1cnc(C(=O)N[C@H]2CCCCC/C=C\[C@@H]3C[C@@]3(C(=O)NS(=O)(=O)C3CC3)NC(=O)[C@@H]3C[C@@H](Oc4nc5ccccc5c5ccccc45)CN3C2=O)cn1 [paritaprevir] (10 µM)	0.303	98% (inactive)
O=C(c1cccc(Br)c1)N1CCC(N2CCCC2)CC1 (10 µM)	-0.00696	106% (inactive)
Clc1ccc(CO/N=C(\Cn2ccnc2)c2ccc(Cl)cc2Cl)c(Cl)c1 [oxiconazole] (10 µM)	-0.0771	114% (inactive)
O=C(NNc1ccccc1)c1ccncc1 [plurisin-1] (10 µM)	-0.14	108% (inactive)
CCCCC(CC)CCC(CC(C)C)OS(=O)(=O)O (configuration not stated) [sodium-tetradecyl-sulfate] (10 µM)	0.0389	102% (inactive)
O=C(Nc1ccccc1C(=O)Nc1ccc(CCO)cc1)c1ccc([N+](=O)[O-])cc1 (10 µM)	-0.0336	112% (inactive)
